# Measurements taken from the supplement of paper PMC10646978.
# ± gives the standard deviation.
# Columns and labels:
# Conditions in all cases: modulator concentration 10 µM
# [1] = test system: RAW-Dual (murine macrophage reporter line); assay: NF-kB reporter (SEAP) activity fold change vs agonist alone; higher = enhanced NF-kB activity
# In short: (§1)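 Compound reached 10 μM final in each well by pin transfer, onto RAW-Dual murine macrophage reporter cells seeded at 50 000 per well in 384-well plates. After 1 hour at 37 °C, the cells were stimulated overnight with a PRR agonist. SEAP in the supernatant was read with QUANTI-Blue at 620 nm absorbance for NF-κB, and Lucia luciferase was read with QUANTI-Luc luminescence for IRF. Each signal was turned into fold change against the mean agonist-only control on the same plate, and two replicate plates were averaged with propagated errors.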
# [2] = test system: RAW-Dual (murine macrophage reporter line); assay: IRF reporter (Lucia luciferase) activity fold change vs agonist alone; higher = enhanced IRF activity
# In short: as §1
# [3] = test system: RAW-Dual (murine macrophage reporter line); assay: viability score (confluency relative to resting cells, overnight) (fraction); higher = more viable, active = viable (0.7 or more)
# In short: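 RAW-Dual macrophages in 384-well plates were treated overnight with compound at 10 μM final. IncuCyte imaging recorded confluency, and IncuCyte software built two confluency masks across every imaged well. The viability score expresses confluency relative to resting cells and was judged against a cutoff, which a compound met only if both masks exceeded 70% of resting cells.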
# [4] = agonist: CpG ODN 1826 0.5 ug/mL
Compound,"NF-kB reporter [1, 4]",NF-kB reporter ([1]; agonist: LPS 0.1 ug/mL),NF-kB reporter ([1]; agonist: MPLA […]),IRF reporter ([2]; agonist: 3'3'-cGAMP 10 ug/mL),IRF reporter ([2]; agonist: LPS 0.1 ug/mL),IRF reporter ([2]; agonist: MPLA […]),viability score [3]
COc1ccc(CCNC(=O)NCc2nnc3n2CCC(C(F)(F)F)C3)cc1 (centres undefined),0.951 ± 0.067,1.02 ± 0.088,0.947 ± 0.072,1.05 ± 0.072,1.17 ± 0.07,1.12 ± 0.23,1.01 (active)
CN(C)CCC=C1c2ccccc2CCc2ccccc21.Cl,0.903 ± 0.19,1.26 ± 0.48,1.21 ± 0.17,0.423 ± 0.017,1.31 ± 0.44,1.12 ± 0.084,0.412 (inactive)
CC12CCC3c4ccc(O)cc4CCC3C1CCC2OC(=O)CCC1CCCC1 (centres undefined),1.02 ± 0.093,0.997 ± 0.09,0.867 ± 0.082,0.969 ± 0.03,1.15 ± 0.15,1.21 ± 0.14,0.98 (active)
Cc1cc(C(O)CCNC(=O)Nc2ccc(Cl)c(Cl)c2)c(C)o1 (centres undefined),0.577 ± 0.033,0.87 ± 0.075,0.791 ± 0.072,0.835 ± 0.038,0.974 ± 0.22,0.863 ± 0.31,0.975 (active)
CCCC(CCC)C(=O)O,1.05 ± 0.099,1.01 ± 0.16,0.99 ± 0.045,0.957 ± 0.079,0.965 ± 0.032,0.897 ± 0.094,0.992 (active)
Cc1cc(C)c2c(c1)[C@@H](N(Cc1cc(C(F)(F)F)cc(C(F)(F)F)c1)c1nnn(C)n1)CCCN2C[C@H]1CC[C@H](C(=O)O)CC1,0.717 ± 0.054,0.861 ± 0.097,1.08 ± 0.036,0.985 ± 0.058,0.955 ± 0.033,1.09 ± 0.14,1.01 (active)
COC(=O)Nc1nc2cc(C(=O)c3cccs3)ccc2[nH]1 [Prestw-100],2.4 ± 0.14,1.31 ± 0.094,1.98 ± 0.13,0.101 ± 0.0035,1.86 ± 0.18,2.05 ± 0.19,0.715 (active)
CN(C)CCCN1c2ccccc2Sc2ccccc21.Cl,0.791 ± 0.075,0.956 ± 0.12,1.25 ± 0.054,0.719 ± 0.051,0.994 ± 0.07,0.798 ± 0.069,0.534 (inactive)
N#Cc1nc(-c2ccc(COc3ccc(Cl)cc3)o2)oc1N1CCCCC1,0.826 ± 0.063,1.29 ± 0.14,1.13 ± 0.075,1.21 ± 0.047,1.57 ± 0.1,1.12 ± 0.15,0.998 (active)
CCN(CC)CC#CC(OC)(c1ccccc1)c1ccccc1.Cl,0.356 ± 0.088,0.414 ± 0.063,0.47 ± 0.082,0.549 ± 0.019,1.16 ± 0.16,1.29 ± 0.23,0.148 (inactive)
CC(C)NCC(O)COc1cccc2[nH]ccc12 (centres undefined) [Prestw-90],1.59 ± 0.38,0.968 ± 0.068,1.13 ± 0.13,1.01 ± 0.046,1.17 ± 0.13,1.17 ± 0.11,0.985 (active)
O=C(CSc1nc2c(c(=O)n1-c1ccccc1)SCC2)N1CCN(c2ccccc2)CC1,0.985 ± 0.08,1.09 ± 0.057,1.14 ± 0.036,1.15 ± 0.081,0.879 ± 0.046,0.953 ± 0.076,1 (active)
C#CCCCCCCCCCCCC(=O)CC(O)COC(C)=O (centres undefined),0.822 ± 0.073,0.338 ± 0.034,0.808 ± 0.022,0.176 ± 0.019,0.878 ± 0.098,0.81 ± 0.15,0.849 (active)
Cc1ncc(CC(=O)N2CCC(c3ccccc3Cl)S(=O)(=O)CC2)s1 (centres undefined),0.884 ± 0.07,0.974 ± 0.12,0.972 ± 0.032,1.11 ± 0.092,0.981 ± 0.076,0.944 ± 0.24,1 (active)
COc1ccc(NC(=O)c2cn(-c3cc(N4CCSCC4)ncn3)cn2)cc1,1.04 ± 0.058,1.13 ± 0.091,0.939 ± 0.041,1.03 ± 0.069,1.13 ± 0.23,1.07 ± 0.33,0.997 (active)
COc1c(O)cc(O)cc1O,1.03 ± 0.095,1.08 ± 0.057,1.1 ± 0.047,1.07 ± 0.069,0.985 ± 0.078,1.02 ± 0.17,0.996 (active)
COc1ccc(-c2cc3nc(C)cc(NCCN4CCOCC4)n3n2)cc1OC,1.11 ± 0.086,0.962 ± 0.076,0.976 ± 0.026,1.06 ± 0.13,0.998 ± 0.12,1.05 ± 0.22,0.997 (active)
O=C(c1ccc(OC(F)(F)F)cc1)N1CCC(Oc2cccnn2)CC1,1.04 ± 0.094,1.25 ± 0.1,0.926 ± 0.049,1.03 ± 0.073,1.08 ± 0.065,1.15 ± 0.087,1.01 (active)
Nc1ncn([C@H]2C[C@H](O)[C@@H](CO)O2)c(=O)n1,1.3 ± 0.11,0.995 ± 0.054,1.15 ± 0.061,1.84 ± 0.32,1.09 ± 0.048,1.39 ± 0.27,0.963 (active)
Cc1cn[nH]c1,0.122 ± 0.015,0.0449 ± 0.0036,0.154 ± 0.0086,0.685 ± 0.032,1.81 ± 0.19,2.85 ± 0.43,0.702 (active)
COc1cc(Cl)c(C)cc1NC(=O)c1ccccc1Cl,0.906 ± 0.26,1.11 ± 0.062,1.4 ± 0.22,0.914 ± 0.042,0.991 ± 0.15,1.1 ± 0.12,0.981 (active)
Cc1nc2ccc(CN(C)c3ccc(C(=O)N[C@@H](CCC(=O)O)C(=O)O)s3)cc2c(=O)[nH]1,1.28 ± 0.1,1.03 ± 0.052,1.18 ± 0.1,0.863 ± 0.042,1.09 ± 0.063,1.07 ± 0.12,1 (active)
CS(=O)(=O)N(CC(=O)NCCSCc1cccc(Cl)c1)c1cccc(Cl)c1,0.978 ± 0.16,0.986 ± 0.079,1.1 ± 0.15,1.02 ± 0.033,1.08 ± 0.11,1.24 ± 0.42,1 (active)
O=C(Nc1cc(C(F)(F)F)cc(C(F)(F)F)c1)c1ccco1,0.816 ± 0.11,1.07 ± 0.061,1.02 ± 0.072,0.715 ± 0.019,1.07 ± 0.23,0.89 ± 0.15,1.01 (active)
CC12C=CC(CO)(O1)C1C(=O)NC(=O)C12 (centres undefined),1.26 ± 0.1,1.07 ± 0.066,0.838 ± 0.082,0.907 ± 0.047,0.469 ± 0.027,0.32 ± 0.027,0.783 (active)
O=S1(=O)CCC(NCc2ccccc2C(F)(F)F)C1 (centres undefined),0.997 ± 0.095,1.13 ± 0.11,0.978 ± 0.08,1.02 ± 0.071,1.03 ± 0.092,1.04 ± 0.32,1 (active)
Cc1ccc(N2C(=O)C(=CC3CC=CCC3)SC2=S)cc1 (centres undefined),0.652 ± 0.054,0.835 ± 0.039,0.817 ± 0.076,0.397 ± 0.022,1.04 ± 0.075,0.963 ± 0.1,0.973 (active)
